ALOX12 inh: blocks human arachidonate 12S-lipoxygenase | P18054 | purified 12hLO, xylenol orange hydroperoxide absorbance | Potency, µM (doses to about 108 µM), for the others: at the highest dose activity change, negative = inhibition, most hits filed as inhibitors | 1.1% of 580,000 active; also: % is scaled to controls: 0 for no effect and ±100 for the full control effect
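Purified human 12hLO (150 nM final) in 25 mM Hepes, 0.01% Triton X-100, pH 7.0 was preincubated 15 min at room temperature with compound. Then 40 uM arachidonic acid was added, 30 min. Hydroperoxide was read by Fe-XO absorbance ratio 573/405 nm.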
Anesthetic bind: binds horse apoferritin like a general anesthetic | apoferritin/1-aminoanthracene competitive binding, fluorescence | Potency, µM (highest dose often 77.5 µM), without a hit: at the top dose activity change, negative = displacement, hits mostly inhibitors | 0.074% of 350,000 active | AID 485281; also: % is scaled to controls: 0 for no effect and ±100 for the full control effect; nearly all actives have a fitted effect of over 20% in size
Target sequence (P02791 2-175 limits assumed): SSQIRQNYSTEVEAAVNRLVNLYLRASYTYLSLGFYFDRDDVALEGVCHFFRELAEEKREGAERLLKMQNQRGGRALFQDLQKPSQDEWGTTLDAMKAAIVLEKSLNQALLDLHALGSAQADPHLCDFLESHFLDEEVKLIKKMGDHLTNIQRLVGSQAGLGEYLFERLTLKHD
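Read-out: endpoint 1-AMA fluorescence, excitation 380 nm and emission 535 nm, after compounds sit 10 min at room temperature with 10 uM horse-spleen apoferritin in 50% saturated 1-AMA/PBS. Values come from four-parameter Hill fits.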
Glioma ERSR ind: induces the endoplasmic reticulum stress response in human glioma cells. 0.02% of 420,000 active. U87-MG GRP78 promoter luciferase reporter, 16 h. Potency, µM, for inactives: at the top dose activation, most hits filed as activators; also: series mostly up to about 76 µM; % of control where 0% means no effect; nearly all actives have a fitted effect of over 35% in size
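ERSR induction read as luciferase luminescence (Bright-Glo, 10 min at room temperature) in stably transfected human U87-MG glioma cells exposed to compounds for 16 h, using GRP78 as sensor.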
Chronic BCR inh: chronic active BCR signaling inhibition; ABC-DLBCL IkBa-CBG/CBR reporter, luminescence ratio, 4 h; Potency, µM (series often up to 46.1 µM), for the others: at the top dose activity change, negative = inhibition, usual class: inhibitors; 0.05% of 340,000 active; active = well fitted inhibition curve with a large enough effect in the signal ratio, with a control signal flat, not every such curve was filed as active; inconclusive = small, poorly fitted or top-dose-only effect, or effect the other way, or a change in a side signal; the % refers to the signal ratio;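 also: plate controls were basal doxycycline-induced cells for no effect and cells given 10 µM MG132 for full effect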
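TMD8 ABC-DLBCL cells carrying doxycycline-inducible green luciferase fused to IkappaBalpha plus unfused red luciferase were exposed to compounds (up to 46 uM) for 4 hrs at 37C. Activity came from the overlap-corrected green/red luminescence ratio.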
An asterisk follows results filed as active; u = inconclusive; x = not tested or not shown; [ ] = remark or other dose. Hits are enriched below; roughly 1.1% of the tested compounds scored in any of these assays. Unless noted, calls follow the shape of the dose curve; as a rule, active = well fitted curve in the direction sought with a large enough effect; inconclusive = small, poorly fitted or top-dose-only effect, or another doubt; inactive = no such curve, though single readings can be large; an effect the other way counts as inactive or inconclusive. Potency is read from the fitted curve at half-maximal effect.

SMILES	ALOX12 inh	Anesthetic bind	Glioma ERSR ind	Chronic BCR inh
CCc1ccccc1NC(=S)NCCSc1ccc(Cl)cc1	50µM*	48%	-7%	u
Cc1ccc(Cl)cc1NC(=S)NCCCSC1CCCCC1	35µM*	-8%	-3%	-5%
COc1ccc2nc(COC(=O)c3cccs3)c(C(C)=O)[n+]([O-])c2c1	32µM*	-3%	-1%	0%
COc1cc(NS(=O)(=O)c2ccc(NC(=S)NC(=O)C(C)(C)C)cc2)nc(OC)n1	u	-15%	-2%	3%
O=Cc1cc(Br)cc(Cl)c1O	45µM*	x	x	x
CCOc1ccc(/C=C/C(=O)c2ccc(Cl)cc2)cc1	2%	x	x	x
CCC(=O)NCC1(c2ccccc2)CCCCC1	13%	x	x	x
O=C1C2CCCN2C(=O)N1CCCN1CCN(c2cccc(Br)c2)CC1 (configuration not stated)	4µM*	-2%	-2%	0%
CC1(C)CC(C)(c2ccc(O)cc2O)N(c2cccc(Cl)c2)C(=S)N1 (configuration not stated)	u	6%	-10%	u
O=C1NC(=S)SC1=Cc1ccccc1Br	u	x	3%	x
CCN(C(=O)Cn1c(=O)c2c(ncn2CC)n(Cc2ccccc2)c1=O)c1cccc2ccccc12	6%	x	x	x
COc1ccc(C2=Nn3c(nnc3-c3ccc(OC)cc3)SC2)cc1	-7%	u	-4%	6.5µM*
Nn1cnnc1SCC(=O)Nc1ccc(C2CCCCC2)cc1	24%	7.1µM*	6%	u
CN(C)c1ccc(C=c2c3ccccc3n3c2cc(-c2ccc(Cl)cc2)[n+]3C)cc1	45µM*	x	2%	x
CC(=O)N1C[C@@H]2CCCN3CCC[C@@H]([C@H]23)[C@H]1CCCC(=O)Nc1ccccc1	-13%	x	x	x
CC(C)CC1C(=O)N(Cc2cn(Cc3ccco3)nn2)CCS(=O)(=O)N1Cc1ccc(-c2ccc(Cl)cc2)cc1 (configuration not stated)	u	x	1%	x
O=c1[nH]c2ccc(S(=O)(=O)Nc3c(NC4CCCCC4)c4ccccc4oc3=O)cc2o1	40µM*	x	x	x
O=C1CO[C@H]2CN(c3ncccn3)C[C@H]2N1CC1CCCCC1	28µM*	x	x	x
O=C(NC(NC(=S)Nc1ccc(Cl)c(Cl)c1)C(Cl)(Cl)Cl)c1ccco1 (configuration not stated)	2.8µM*	-17%	-2%	u
COC(=O)c1ccc2nc(-c3ccc(F)cc3)c(Cc3ccccc3)n2c1	u	x	3%	x
NC(N)=NC(N)=Nc1ccc(Cl)c(Cl)c1	8%	x	x	x
CC(=O)Nc1ccc(/C(C)=N\OC(C)C(=O)Nc2cccc(C)c2)cc1 (configuration not stated)	-24%	x	x	x
Cn1c2c(c(=O)[nH]c1=O)C(c1ccc(C(=O)O)cc1)C1=C(N2)c2ccccc2C1=O (configuration not stated)	45µM*	x	x	x
CC(c1ccc(F)cc1)N1CCN(c2oc(C3CC3)nc2C#N)CC1 (configuration not stated)	-1%	x	x	x
Cc1ccc(Oc2ccc(NC(=O)Cn3ccsc3=N)cc2)cc1	24%	13µM*	-1%	u
SMILES	ALOX12 inh	Anesthetic bind	Glioma ERSR ind	Chronic BCR inh
O=C1CCN(C(=O)COc2ccc(Cl)cc2Cl)c2ccccc2N1	1%	x	x	x
COCCSc1ccccc1C(=O)Nc1cc(C)on1	u	-8%	-2%	u
CN(CC(=O)Nc1ccccc1Cl)CC(=O)N1CCC(Cc2ccccc2)CC1	-8%	x	x	x
Clc1cccc(Cl)c1C=Nc1ccc(-c2ccc(N=Cc3c(Cl)cccc3Cl)cc2)cc1	-3%	x	x	x
CC(=O)NC12CC3CC(C1)CC(C(=O)N1CCC(CCc4ccc(C)cc4)CC1)(C3)C2	-1%	x	x	x
CCN1CCN(S(=O)(=O)c2ccc(S(=O)(=O)N(CC)Cc3ccccc3)cc2)CC1	1.4µM*	-5%	2%	6%
O=C(Cc1ccc(Cl)cc1Cl)N1CCN(c2ccccc2O)CC1	40µM*	x	x	x
CC(C)COc1cccc(C(=O)NC(=S)Nc2cccc(NC(=O)c3ccccc3Cl)c2)c1	28µM*	-10%	-2%	-7%
CC(c1cccs1)N(C)C(=O)Cc1c[nH]c2ccccc12 (configuration not stated)	52%	x	x	x
CCCCCCCCCCOC(C)=O	1%[176 µM]	x	x	x
COc1ccc(C(=O)NC(=S)Nc2ccc(N3CCOCC3)cc2)cc1Cl	16µM*	-2%	-2%	u
c1csc(CNc2ccnc(-c3ccoc3)n2)c1	13µM*	x	0%	x
CCc1c(C(=O)Nc2ccccc2)c(C)[nH]c(=S)c1C#N	4µM*	-4%	-4%	-1%
COCCC1=NN(C(=O)c2ccncc2)C(O)(C(F)(F)F)C1 (configuration not stated)	-2%	x	x	x
COc1ccc(NS(=O)(=O)c2ccc(N3CCCC3)c(NC(=S)Nc3ccc(SC(F)F)cc3)c2)cc1	25µM*	-3%	-2%	0%
Nc1ccc(Sc2ccc([N+](=O)[O-])cc2)cc1	u	11µM*	2%	20%
COc1cccc(/C=C2\SC(=S)N(C(C(=O)O)c3ccccc3)C2=O)c1OC (configuration not stated)	u	-17%	-7%	12%
O=C(O)c1ccc(OCc2nnnn2-c2ccccc2)cc1	5%	x	x	x
CCOc1ccc2nc(N/C(N)=N/C(=S)Nc3ccc(C)c(C)c3)nc(C)c2c1	45µM*	-10%	-3%	-2%
Cc1ccc(CN2CCC(CNC(=O)Nc3cccc(Cl)c3C)C2)cc1 (configuration not stated)	u	2%	-4%	x
COc1cccc(CCC(=O)N2CCC3(CC2)NC(=O)N(c2ccccc2)N3)c1	2.5µM*	x	x	x
COc1ccc(S(=O)(=O)N2CCc3ccccc32)cc1C(=O)N1CCN(c2ncccn2)CC1	40µM*	x	x	x
Cc1ccc(Cc2c(-c3ccc(Cl)cc3)nc3cc(C)c(Br)c(C)n23)cc1	8.9µM*	x	1%	x
Cc1ccc(C(=O)OCC(=O)c2cc(C)n(Cc3ccco3)c2C)s1	-46%	x	x	x
C#CCN1CCC(C(=O)NCCN2CCC(C)CC2)CC1	5%	x	x	x
SMILES	ALOX12 inh	Anesthetic bind	Glioma ERSR ind	Chronic BCR inh
CCOc1cc(C2NC(=S)NC(C)=C2C(=O)Nc2ccccc2)ccc1O (configuration not stated)	u	-4%	-4%	-14%
COc1cc2cc(C(=O)N3CCOCC3)cc(-c3ccc(C)cc3)c2cc1OC	-9%	-12%	-6%	16µM*
COc1cccc(NC(=O)COc2ccc3c(C)cc(=O)oc3c2)c1	-9%	x	x	x
Cn1cc(CN2C[C@@H](F)[C@@H](OCc3nc4ccccc4o3)C2)c2ccccc21	2%[176 µM]	x	x	x
CC(C)(O)CCc1c(-c2ccc(O)cc2O)oc2c3c(cc(O)c2c1=O)OC(C)(C)C=C3	45µM*	x	-8%	x
CC(=O)c1ccc(NC(=O)C2CC(=O)N(C(C)(C)C)C2)cc1 (configuration not stated)	-28%	x	x	x
Cc1nn2c(c1-c1ccccc1-c1ccccc1)N(Cc1ccccc1)CCC2	6%[176 µM]	x	x	x
Cc1cnc(NC(=O)C(C)N2CCN(C)CC2)s1 (configuration not stated)	2.5µM*	-9%	-4%	3%
O=C(N/N=C\C=C\c1ccco1)c1cc(-c2ccc3ccccc3c2)n[nH]1	40µM*	-12%	5%	u

Compound activity as filed in PubChem.
